The text below walks through data of article PMC7819943, “Rice protein-binding microarrays: a tool to detect cis-acting elements near promoter regions in rice”.

The full ranking holds about 35,000 sequences; the median of “fluorescence intensity (a.u.)” is about 10,000, and the highest 2% start at about 52,000. The sample as a whole holds a higher share of the highest values than the screen did.

The assay deals with T1, OsWOX13 (Oryza sativa, UniProt Q5QMM3 1-267).
T1 sequence: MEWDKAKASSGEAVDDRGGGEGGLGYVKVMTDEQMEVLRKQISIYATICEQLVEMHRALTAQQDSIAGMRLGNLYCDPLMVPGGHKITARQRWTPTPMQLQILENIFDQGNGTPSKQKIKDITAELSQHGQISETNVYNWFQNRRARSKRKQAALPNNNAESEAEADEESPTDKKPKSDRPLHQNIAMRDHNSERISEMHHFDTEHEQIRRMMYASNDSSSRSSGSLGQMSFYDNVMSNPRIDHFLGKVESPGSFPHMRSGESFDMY
Briefly: protein-binding microarray (RPBM); PBS, 2% BSA, 51.3 ng/ul salmon testes DNA, 50 uM zinc acetate, 200 nM TF, 25 C, 1 h; high values mean tight binding. Particulars: protein: recombinant; tags: N-terminal polyhistidine and DsRed monomer fusion (pET32a); label: CyDye5-dUTP incorporated in the synthesized complementary strand; 3' TTTTT single-stranded linker to array surface; dsDNA, one strand shown. Put shortly: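 An Axon 4000B scanner gave the binding signal as per-feature fluorescence intensity in arbitrary units. This followed washing of a custom Agilent array that had been incubated for 1 h at 25 °C with 200 nM protein in PBS, 2% BSA, salmon testes DNA and 50 µM zinc acetate. The proteins were transcription factors fused at the N-terminus to polyhistidine and DsRed, expressed in E. coli BL21-CodonPlus and purified on Ni–NTA.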
On to “TTAGTTTAATTAAATGTAACATTGAGTATATTTTGATAATCGGAGTCACCTAGTGCAG”, for which the binding signal was 16700 fluorescence intensity (a.u.).
The same measure for “CTAAGCTGTGATTTCTTTTCTTTATGTCACCACCTCCAAACGGAGTCACCTAGTGCAG”: 3460 fluorescence intensity (a.u.).
For “TTTTAGGATGATTTAATTGTAAATTTAAAATTAAAATGGTCGGAGTCACCTAGTGCAG” the value was 35400 fluorescence intensity (a.u.); for “AATGTCTGCAATTAATCAATCTGTTAATCTGTTATTAGTACGGAGTCACCTAGTGCAG”, 21900 fluorescence intensity (a.u.); for “TTCGAATCTCTGATTGGGAGTTCAGGTCAGAGACGTTCAGCGGAGTCACCTAGTGCAG”, 14700 fluorescence intensity (a.u.).
For “ACTAAATTGGGTTGGGGTGCCTCCTCCTTCCTTTCTTTCTCGGAGTCACCTAGTGCAG” the value was 21000 fluorescence intensity (a.u.).
Take “TTATGTAATTATTATTTATTTTATTGTGACTTAATTTATCCGGAGTCACCTAGTGCAG”: the binding signal is 15500 fluorescence intensity (a.u.).
For “AGTATAATTAGCATACTATGATATCGATATACACGTTATGCGGAGTCACCTAGTGCAG” the value was 31400 fluorescence intensity (a.u.); for “ACAGTGTAATTACACTATGATTGTACTGTAATTACATTTGCGGAGTCACCTAGTGCAG”, 44000 fluorescence intensity (a.u.); for “ATATATATATATATATATATATATATATATATAAACCCAACGGAGTCACCTAGTGCAG”, 24000 fluorescence intensity (a.u.).
Regarding “AACAATTGACAAACTGATTCTGCTCGCCTCTGTCCCCTTTCGGAGTCACCTAGTGCAG”, the binding signal was 46800 fluorescence intensity (a.u.).
Take “ATTGATTATGCCATGATTGGATCTTGGCACAGTGCTCTGCCGGAGTCACCTAGTGCAG”: the binding signal is 60300 fluorescence intensity (a.u.).
With “GGTCCAATCAACATGAATAACAAAACAAAGGAAATGGATTCGGAGTCACCTAGTGCAG”, the binding signal is 17100 fluorescence intensity (a.u.).
Take “TCCTTGATTTCTCCCCTCTCTCTGTCATTTCTCTCTTCCTCGGAGTCACCTAGTGCAG”: the binding signal is 13500 fluorescence intensity (a.u.).
The same measure for “TGGATCCTGATTGGATCCTGATTGGCGTTGCGGCCGTGTCCGGAGTCACCTAGTGCAG”: 65000 fluorescence intensity (a.u.); for “ATTTTGACTGATGTGACGTTTGCGTGGCTGGTTTGATTAGCGGAGTCACCTAGTGCAG”: 28900 fluorescence intensity (a.u.); for “CCTTCGATTATTGGCACGGATTGTTTATCCAGGTAAGACTCGGAGTCACCTAGTGCAG”: 13300 fluorescence intensity (a.u.).
The same measure for “GGATAAAATTTAAATTGTACCAGTTTACGACGAATTACATCGGAGTCACCTAGTGCAG”: 8600 fluorescence intensity (a.u.).
For “GCTATAAAATTGACTATAATTGATTTGGAGCCGGTAGTTGCGGAGTCACCTAGTGCAG” the value was 63600 fluorescence intensity (a.u.).
In the case of “GTAAATATTAATGAATTGCTTGTTTATGTTTAAATAAATGCGGAGTCACCTAGTGCAG”, the binding signal is 4960 fluorescence intensity (a.u.).
For “GCCGGTGATTGGCGTGGCGTGGCGTGGCGTGGCGCGGTGTCGGAGTCACCTAGTGCAG” the value was 52600 fluorescence intensity (a.u.); for “CTAGCCACTTGGTATAATTGACTGAGTCTTGATAAAGCTTCGGAGTCACCTAGTGCAG”, 7350 fluorescence intensity (a.u.); for “TTTTAAATTTCATTATATAATGATTAATTTGGGAATGAGGCGGAGTCACCTAGTGCAG”, 30800 fluorescence intensity (a.u.).
For “TCAAAATTAGAAGTTTGAAGAAATTGGAACGATGTGATGGCGGAGTCACCTAGTGCAG” the value was 7940 fluorescence intensity (a.u.); for “GGTAAATTGCAATACTCCGGATGTTCAGAGACAATAAGAGCGGAGTCACCTAGTGCAG”, 13900 fluorescence intensity (a.u.); for “CTTATGATTTTATTTAACCTGGTTTTGAAAGACAGGGGTTCGGAGTCACCTAGTGCAG”, 18100 fluorescence intensity (a.u.).
Turning to “AATAATTTGCCAATACCAACATTTTACTATAAATACTTATCGGAGTCACCTAGTGCAG”, the binding signal is 5410 fluorescence intensity (a.u.).
For “GCCTTAATTGATTAACCGTGTAACATCTTCCTCACGCACCCGGAGTCACCTAGTGCAG” the value was 65500 fluorescence intensity (a.u.).
For “AGATTACATGATTGGAAATCTTTCACATATTTGTTTCAGGCGGAGTCACCTAGTGCAG” the value was 51800 fluorescence intensity (a.u.).
For “CACCATAACTAATTAACAAGCCACCTATTTCCTCTTGACACGGAGTCACCTAGTGCAG” the value was 10800 fluorescence intensity (a.u.).
With “TTTTGATTGGCCGAGGAGAAGGCGAAACAGACTGCCACTGCGGAGTCACCTAGTGCAG”, the binding signal was 53800 fluorescence intensity (a.u.).
For “CTTTAATTACCACCCGATCTCACCAACAAGCGGGGCAGCTCGGAGTCACCTAGTGCAG”, the binding signal was 20400 fluorescence intensity (a.u.).
“ATTACGTAATTAATTAAAATACAAATTTCAGCATCCTTACCGGAGTCACCTAGTGCAG”: the binding signal is 42300 fluorescence intensity (a.u.).
The same measure for “AGCCTAATTAATTCGTCATTAGCATATGTGGGTTATTATACGGAGTCACCTAGTGCAG”: 27800 fluorescence intensity (a.u.).
The same measure for “TCAATCAATTAATTAATTAATCGAATTGTGTTATATCTCTCGGAGTCACCTAGTGCAG”: 51000 fluorescence intensity (a.u.).
As for “AGTAATTAGTATGACCACCCTAATATACGGTAGTATGGTACGGAGTCACCTAGTGCAG”, the binding signal is 27200 fluorescence intensity (a.u.).
On to “TAGATACGAAAATTAATTGGAATTTTGGATTTGGATGGGACGGAGTCACCTAGTGCAG”, for which the binding signal is 24500 fluorescence intensity (a.u.).
For “GTTTAATATTTATAATTAATTTTCAAACATCCGATGTGATCGGAGTCACCTAGTGCAG” the value was 19000 fluorescence intensity (a.u.); for “ATTGATTTTATTAAGTAACTGTGTGCTAATTAATTGTTCACGGAGTCACCTAGTGCAG”, 28300 fluorescence intensity (a.u.).
Regarding “AATAATTGAATATATTTTCATAATAAATGTGTGTTGAGTTCGGAGTCACCTAGTGCAG”, the binding signal is 38400 fluorescence intensity (a.u.).
For “ATTAATGAACTGTGACATTTCCTTAATTTCATTTTGCTCTCGGAGTCACCTAGTGCAG” the value was 23800 fluorescence intensity (a.u.); for “AGATAGATAGATAGATAGATAGATAGATAGATAGATAGATCGGAGTCACCTAGTGCAG”, 55700 fluorescence intensity (a.u.); for “ACGTAATTATAGCTTATTTTGTTATGAGTTATTTTATCACCGGAGTCACCTAGTGCAG”, 24500 fluorescence intensity (a.u.).
For “GTGATAATTTAGTTACTAAACATGTTGTGAAACTTTATCTCGGAGTCACCTAGTGCAG” the value was 3720 fluorescence intensity (a.u.); for “CTTTAAAATTAATTAAATTTGAAAATTAGTAACGAGGGGACGGAGTCACCTAGTGCAG”, 26700 fluorescence intensity (a.u.); for “ATCGTAATAGAATATGTCACATTCGGTTTTGGCTCAAGTTCGGAGTCACCTAGTGCAG”, 5710 fluorescence intensity (a.u.).
